What all share (conditions): primary human HUVEC with PBMC; actives raise or lower the signal
Read-out in assay [1]: Monocyte Chemoattractant Protein-1 (MCP1), CCL2 (gene 6347)
The experiment in a line: BSK_LPS_MCP1: BioMAP Diversity Plus: LPS Assay for Monocyte Chemoattractant Protein-1 (MCP1) Biomarker Activity (AID 2283081).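 As to AC50: secreted MCP-1 protein quantified by ELISA in culture supernatant.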 In a few lines: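 Human endothelial–PBMC co-cultures were dosed with chemical, then LPS-driven MCP-1 levels were quantified by ELISA at 24 h. Activity in either direction was fitted versus DMSO negative control.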

A short description of assay [2]: BSK_LPS_PGE2: BioMAP Diversity Plus: LPS Assay for Prostaglandin E2 (PGE2) Biomarker Activity (AID 2283082).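 As to AC50: secreted prostaglandin E2 measured by ELISA in LPS-stimulated co-culture.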 In a few lines:
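HUVEC plus human PBMC co-culture stimulated with LPS; secreted PGE2 quantified by ELISA 24 h after chemical dosing. Activity fitted bidirectionally against DMSO baseline; parallel SRB staining (0.1% SRB after 10% TCA fixation, 560 nm) flags overt cytotoxicity.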

Read-out in assay [3]: Macrophage colony-stimulating factor (MCSF), CSF1 (gene 1435)
The experiment in a line: BSK_LPS_MCSF: BioMAP Diversity Plus: LPS Assay for Macrophage colony-stimulating factor (MCSF) Biomarker Activity (AID 2283083). The procedure, abridged: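 ELISA readout of M-CSF after 24 h compound exposure in a human endothelial/PBMC co-culture. Activity, in either direction, is fitted relative to DMSO vehicle.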

Read-out in assay [4]: Tumor necrosis factor (Homo sapiens) (UniProt P01375)
The experiment in a line: BSK_LPS_TNFa: BioMAP Diversity Plus: LPS Assay for Tumour Necrosis Factor alpha (TNFa) Biomarker Activity (AID 2283085). The procedure, abridged: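 Human umbilical vein endothelial cells co-cultured with PBMC and stimulated with LPS. TNFa was measured by ELISA 24 h after chemical dosing, fitted bidirectionally relative to DMSO.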

Read-out in assay [5]: Vascular cell adhesion molecule 1 (VCAM1), VCAM1 (gene 7412)
The experiment in a line: BSK_LPS_VCAM1: BioMAP Diversity Plus: LPS Assay for Vascular cell adhesion molecule 1 (VCAM1) Biomarker Activity (AID 2283086). In a few lines:
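Human umbilical vein endothelial cells co-cultured with PBMC and stimulated with LPS; VCAM-1 measured by ELISA 24 h after dosing. Bidirectional curve fitting against DMSO baseline; cytotoxicity tracked in parallel by SRB total-protein staining.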

Read-out in a further assay: CD38, CD38 (gene 952)
The experiment in a line: BSK_SAg_CD38: BioMAP Diversity Plus: SAg Assay for CD38 Biomarker Activity (AID 2283087). In a few lines:
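Human HUVEC plus PBMC co-culture stimulated with superantigen; CD38 measured by ELISA 24 h after chemical dosing. Fluorescence read-out, bidirectional fit against DMSO; cytotoxicity tracked in parallel by SRB and Alamar Blue.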

Read-out in another assay: CD40, CD40 (gene 958)
The experiment in a line: BSK_SAg_CD40: BioMAP Diversity Plus: SAg Assay for CD40 Biomarker Activity (AID 2283088). In a few lines:
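Compounds were dosed onto a human primary endothelial–PBMC co-culture, and after 24 h CD40 was quantified by ELISA using a fluorescence signal. Activity in either direction was fitted relative to DMSO.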

Read-out in the next assay: CD69, CD69 (gene 969)
The experiment in a line: BSK_SAg_CD69: BioMAP Diversity Plus: SAg Assay for CD69 Biomarker Activity (AID 2283089).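 As to AC50: cell surface CD69 protein quantified by ELISA with fluorescence detection.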 The procedure, abridged:
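HUVEC co-cultured with PBMC were dosed with chemical, and CD69 was measured by ELISA with fluorescence read-out 24 h later. Bidirectional curve fitting used DMSO as negative control and activity baseline.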

Read-out in assay [6]: Monocyte Chemoattractant Protein-1 (MCP1), CCL2 (gene 6347)
The experiment in a line: BSK_SAg_MCP1: BioMAP Diversity Plus: SAg Assay for Monocyte Chemoattractant Protein-1 (MCP1) Biomarker Activity (AID 2283090). The procedure, abridged: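 MCP-1 levels in the endothelial–PBMC SAg co-culture were quantified by ELISA at 24 h post-dosing; both increases and decreases versus DMSO scored. Cytotoxicity monitored by SRB total protein in parallel cultures.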

Read-out in assay [7]: Tissue Factor, F3 (gene 2152)
The experiment in a line: BSK_LPS_TissueFactor: BioMAP Diversity Plus: LPS Assay for Tissue Factor Biomarker Activity (AID 2283084). In a few lines:
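ELISA signal for cell-surface Tissue Factor (CD142) was read 24 h after compound dosing of an LPS-stimulated human endothelial–PBMC primary co-culture. Gain or loss of signal was scored relative to DMSO.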

The results in this text go back to PubChem BioAssay (EPA / NIEHS).

SMILES strings stand for the structures. Some compounds were tested as several samples or in several runs, with calls that do not always agree. Activity calls are given as the source filed them. The calls were made as follows: active = hit-call score of the fitted dose curve at least 0.9, where 1 is the maximum; inactive = score below 0.9.

Sequence of Tumor necrosis factor (Homo sapiens) (P01375 whole entry, looked up): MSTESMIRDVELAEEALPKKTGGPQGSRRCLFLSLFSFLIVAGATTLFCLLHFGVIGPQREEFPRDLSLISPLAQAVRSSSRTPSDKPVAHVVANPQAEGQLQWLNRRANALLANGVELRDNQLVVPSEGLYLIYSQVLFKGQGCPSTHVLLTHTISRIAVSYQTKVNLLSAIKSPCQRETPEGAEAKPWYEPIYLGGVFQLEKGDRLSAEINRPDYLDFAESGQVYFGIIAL

For the molecule `CCOC(N)=O`, the outcome in assay [1] is “inactive”; in assay [2], “inactive”; in assay [3] it was “inactive”; in assay [4], “inactive”; in assay [5] it was “inactive”; in the assay with CD38, CD38 (gene 952), “inactive”. In addition, the outcome in the assay with CD40, CD40 (gene 958) was “inactive”; with CD69, CD69 (gene 969), “inactive”; in assay [6], “inactive”.
On to `OCc1c[nH]c2ccccc12`, for which the outcome in assay [2] was “inactive”; in [7] it was “inactive”; in [4] it was “inactive”; in [5], “inactive”; with CD38, CD38 (gene 952) it was “inactive”; in the assay with CD69, CD69 (gene 969), “inactive”. Besides, the result in assay [6] was inactive. Also, the AC50 is 3.97 µM (active) in [3] and 20 µM (active) with CD40, CD40 (gene 958).
On to `COc1cc(C(C)C)c2c(c1)S(=O)(=O)N(COc1cc(=O)n3cccc(OCCN4CCCCC4)c3n1)C2=O`, for which the outcome was “inactive” in assay [2]; “inactive” in assay [7]; “inactive” in [4]; “inactive” in the assay with CD38, CD38 (gene 952). In addition, the AC50 in assay [3] was 5 µM (active); in [5] it was 6.02 µM (active); in the assay with CD40, CD40 (gene 958), 5 µM (active); in the assay with CD69, CD69 (gene 969), 5 µM (active); in [6] it was 5 µM (active).
`CCN(CC)C(=S)SSC(=S)N(CC)CC`: the AC50 was 29.5 µM (active) in [1]; 14.9 µM (active) in assay [2]; 30.3 µM (active) in assay [3]; 15.4 µM (active) in assay [4]; 28 µM (active) in assay [5]; 31.7 µM (active) in the assay with CD38, CD38 (gene 952). The AC50 is 20 µM (active) with CD69, CD69 (gene 969) and 28.4 µM (active) in assay [6].
In the case of `OCC(CO)(CO)CO`, the outcome was “inactive” in [1]; “inactive” in assay [2]; “inactive” in [3]; “inactive” in assay [4]; “inactive” in [5]; “inactive” in the assay with CD38, CD38 (gene 952). Moreover, the outcome in the assay with CD40, CD40 (gene 958) is “inactive”; with CD69, CD69 (gene 969) it was “inactive”; in [6], “inactive”.
For the molecule `OC(Cn1cncn1)(Cn1cncn1)c1ccc(F)cc1F`, the outcome in assay [1] is “inactive”; in assay [2], “inactive”; in assay [3], “inactive”; in assay [4] it was “inactive”; in assay [5], “inactive”; in the assay with CD38, CD38 (gene 952), “inactive”. The outcome with CD40, CD40 (gene 958) is “inactive”; with CD69, CD69 (gene 969) it was “inactive”; in assay [6], “inactive”.
With `OC[C@H]1O[C@@H]2O[C@H]3[C@H](O)[C@@H](O)[C@@H](O[C@H]4[C@H](O)[C@@H](O)[C@@H](O[C@H]5[C@H](O)[C@@H](O)[C@@H](O[C@H]6[C@H](O)[C@@H](O)[C@@H](O[C@H]7[C@H](O)[C@@H](O)[C@@H](O[C@H]1[C@H](O)[C@H]2O)O[C@@H]7CO)O[C@@H]6CO)O[C@@H]5CO)O[C@@H]4CO)O[C@@H]3CO`, the outcome in [1] was “inactive”; in assay [2], “inactive”; in assay [3], “inactive”; in assay [4] it was “inactive”; in [5], “inactive”; in the assay with CD38, CD38 (gene 952), “inactive”. The outcome is “inactive” with CD40, CD40 (gene 958); “inactive” with CD69, CD69 (gene 969); “inactive” in [6].
For `COc1cc2c(c(OC)c1OC)-c1ccc(OC)c(=O)cc1[C@@H](NC(C)=O)CC2`, the outcome in assay [1], in assay [2] and in assay [6] was inactive. Also, the AC50 in assay [3] was 0.493 µM (active); in assay [4] it was 2.39 µM (active); in [5], 0.431 µM (active); in the assay with CD38, CD38 (gene 952) it was 0.148 µM (active); with CD40, CD40 (gene 958), 0.218 µM (active); in the assay with CD69, CD69 (gene 969), 0.505 µM (active).
As to `CC(=O)c1ccccc1`, the outcome in [2] was “inactive”; in assay [3], “inactive”; in [7], “inactive”; in [4], “inactive”; in [5], “inactive”; in the assay with CD38, CD38 (gene 952) it was “inactive”. Moreover, the outcome is “inactive” in the assay with CD40, CD40 (gene 958); “inactive” in the assay with CD69, CD69 (gene 969); “inactive” in assay [6].
On to `OC(CCl)CCl`, for which the outcome in assay [2] is “inactive”; in assay [3], “inactive”; in assay [7] it was “inactive”; in [4] it was “inactive”; in assay [5] it was “inactive”; with CD38, CD38 (gene 952), “inactive”. The outcome is “inactive” with CD40, CD40 (gene 958); “inactive” in the assay with CD69, CD69 (gene 969); “inactive” in assay [6].
In the case of `CCCc1ccccc1`, the outcome in [2] is “inactive”; in assay [3], “inactive”; in assay [7], “inactive”; in assay [4], “inactive”; in [5], “inactive”; in the assay with CD38, CD38 (gene 952), “inactive”. Besides, the outcome is “inactive” with CD40, CD40 (gene 958); “inactive” with CD69, CD69 (gene 969); “inactive” in assay [6].
As for `C[Si](C)(C)C(F)(F)C(F)(F)C(F)(F)F`, the outcome is “inactive” in assay [2]; “inactive” in [3]; “inactive” in [7]; “inactive” in [4]; “inactive” in [5]; “inactive” with CD38, CD38 (gene 952). Moreover, the outcome with CD40, CD40 (gene 958) was “inactive”; with CD69, CD69 (gene 969), “inactive”; in [6], “inactive”.
Consider `FC(F)=C(F)C(F)(F)C(F)(F)C(F)(F)C(F)(F)C(F)(F)C(F)(F)F`, for which the outcome in assay [2] was “inactive”; in assay [3], “inactive”; in assay [4] it was “inactive”; in [5], “inactive”; with CD38, CD38 (gene 952), “inactive”; with CD40, CD40 (gene 958) it was “inactive”. In addition, the outcome with CD69, CD69 (gene 969) was “inactive”; in assay [6] it was “inactive”.
`OCCC(F)(F)C(F)(F)C(F)(F)C(F)(F)F`: the outcome in assay [2] is “inactive”; in assay [3] it was “inactive”; in assay [4], “inactive”; in assay [5], “inactive”; in the assay with CD38, CD38 (gene 952), “inactive”; with CD40, CD40 (gene 958) it was “inactive”. The outcome in the assay with CD69, CD69 (gene 969) was “inactive”; in assay [6] it was “inactive”. Moreover, in the assay with CD38, CD38 (gene 952), the AC50 was 0.234 µM (active).
For the molecule `CCCCCOC(C)=O`, the outcome in assay [2] is “inactive”; in assay [3] it was “inactive”; in assay [5] it was “inactive”; with CD38, CD38 (gene 952), “inactive”; with CD40, CD40 (gene 958), “inactive”; with CD69, CD69 (gene 969) it was “inactive”. Besides, in assay [6], the outcome was inactive. Moreover, in assay [4], the AC50 was 10.1 µM (active).
Consider `CCCCCCCC/C=C\CCCCCCCC(=O)OC[C@@H](O)[C@H]1OC[C@H](O)[C@H]1O`, for which the outcome in [2] was “inactive”; in [3] it was “inactive”; in [4] it was “inactive”; in assay [5], “inactive”; with CD38, CD38 (gene 952) it was “inactive”; with CD40, CD40 (gene 958), “inactive”. For the same molecule, the outcome was “inactive” in the assay with CD69, CD69 (gene 969) and “inactive” in assay [6].
In the case of `CCCCCCCCCCCCCCO`, the result in assay [2] and in assay [4] was inactive. In addition, the AC50 in [3] is 31.5 µM (active); in [5] it was 29.6 µM (active); with CD38, CD38 (gene 952), 31.1 µM (active); with CD40, CD40 (gene 958), 34.1 µM (active); with CD69, CD69 (gene 969) it was 30.6 µM (active); in [6] it was 34.2 µM (active).
Consider `Cn1cc[nH]c1=S`, for which the outcome is “inactive” in assay [2]; “inactive” in assay [3]; “inactive” in assay [4]; “inactive” in [5]; “inactive” with CD38, CD38 (gene 952); “inactive” in the assay with CD40, CD40 (gene 958). The outcome with CD69, CD69 (gene 969) was “inactive”; in assay [6], “inactive”.
For `FC(F)C(F)(F)COCC1CO1` (centres undefined), the outcome was “inactive” in assay [2]; “inactive” in [3]; “inactive” in assay [4]; “inactive” in assay [5]; “inactive” in the assay with CD38, CD38 (gene 952); “inactive” with CD40, CD40 (gene 958). The outcome in the assay with CD69, CD69 (gene 969) was “inactive”; in assay [6] it was “inactive”.
